About 13,000 (27%) of roughly 48,000 compounds showed an effect of 50% or more. Some of the results follow.
test system: Wolbachia pipientis; assay: Anti-Wolbachia Cell-Based Screen; format: functional; set-up: scale not given: in the data most compounds retested in dose-response had high values; conditions: 5 µM

Row | Structure (SMILES) | Percent Effect
1 | CCN1CCNC(=O)C12CCN(C(=O)c1ccccn1)CC2 | 120%
2 | CC(=O)N1C[C@H]2CNC[C@@]2(C(=O)NCCCOc2cccnc2)C1 | -25.71%
3 | Cn1cc(C2=CCN(CCCOc3ccc(C(N)=O)cc3)CC2)cn1 | -2.558%
4 | CCC1CNCc2cc3c(OC)ccc(OC)c3nc2O1 (configuration not stated) | 82.52%
5 | COc1ccc(CNC(C)Cn2cccn2)cc1F (configuration not stated) | 80.61%
6 | CC(C)Oc1ccc(C(O)CNCc2ccccc2C(F)(F)F)cc1 (configuration not stated) | -32.82%
7 | COc1cccc(CC(C)NC(=O)NCc2ccn(C)c2)c1 (configuration not stated) | -0.6382%
8 | O=S1(=O)N(c2ccccc2)C[C@H](O)[C@]12CCNC2 | 107%
9 | Cc1cc(N2CCCC2c2cccnc2)nc(C)n1 (configuration not stated) | -8.687%
10 | O=C1CCCN1CCN1CC=C(c2cnn(C3CCS(=O)(=O)C3)c2)CC1 (configuration not stated) | -11.25%
11 | Cc1c(C2N3C[C@]4(C)CN2C[C@](C)(C3)C4=O)[nH]c(=O)[nH]c1=O (some centres not stated) | 140.1%
12 | Cc1cc(CN2CC[C@H]3OCC[C@@]3(C(=O)NC(C)C)C2)no1.O=C(O)C(F)(F)F | 2.849%
13 | CCNCCc1nc2cc(F)ccc2[nH]1.Cl | -10.45%
14 | CCCN1CCN(C(=O)c2cccc(C)n2)[C@H]2CS(=O)(=O)C[C@H]21 | -6.939%
15 | CC(C(=O)N(C)C)N1CCCN(C(=O)Oc2ccccc2)CC1 (configuration not stated) | -7.894%
16 | CCc1ncc(CN(CCc2ccccc2)Cc2cccs2)cn1.O=C(O)CC(O)(CC(=O)O)C(=O)O | 50.24%
17 | Cc1cccnc1CN1CCC2(CC(Nc3ccncn3)C2)C1 (configuration not stated) | 130.7%
18 | CN(C)C(=O)[C@H]1C[C@H]2OCC[C@H]2N(Cc2ccccn2)C1 | -23.53%
19 | COc1ncccc1CN1C[C@@H]2OCCN(CCN(C)C)[C@@H]2C1.O=C(O)C(F)(F)F.O=C(O)C(F)(F)F.O=C(O)C(F)(F)F | 17.28%
20 | Cc1noc(C)c1CN1C[C@H](OCC(=O)N(C)C)[C@H]2OCCC[C@H]21.O=C(O)C(F)(F)F | -4.98%
21 | Cc1oc(-c2ccco2)nc1CC(=O)N1CCN(CC(C)(C)O)CC1 | -7.111%
22 | O=C(O)C(F)(F)F.O=C(O)C(F)(F)F.c1ccc(O[C@@H]2CC[C@H]3[C@H]2OCCN3CC2CCOCC2)nc1 | -13.85%
23 | COCCn1cc(C(=O)NCCS(N)(=O)=O)c2ccccc21 | 11.42%
24 | Cc1cccc(C(=O)N2C[C@@H]3OCCN(C(C)C)[C@@H]3C2)n1 | -13.51%
25 | CC(C)NC(=O)CN1CCSC2(CCCCC2)C1 | -91.97%
26 | OC[C@H]1CN2CCN(c3ccccn3)C[C@@H]2[C@@H]1c1ccccc1 | 97.55%

Row | Structure (SMILES) | Percent Effect
27 | Cc1ccc(CN2CCO[C@H]3[C@@H](OCc4cccnc4)CC[C@@H]32)o1.O=C(O)C(F)(F)F.O=C(O)C(F)(F)F | 111.1%
28 | CC(C)c1cc(CN2CCN(c3cccnc3)CC2)n(C)n1 | 9.429%
29 | COc1cccc2c(=O)n(C3CCNCC3)cnc12 | 0.1861%
30 | CCc1cnc(N2CC3(CCN(Cc4ccsc4)C3)C2)nc1.O=C(O)C(F)(F)F | 18.1%
31 | CC(C)(C)n1cc(C2=CCN(CCNC(N)=O)CC2)cn1 | -16.31%
32 | CCN1CCN(c2cncc(Cl)n2)CC1 | 88.05%
33 | COCCN1CCN(S(C)(=O)=O)Cc2ccc(C)nc21.O=C(O)C(F)(F)F | 1.772%
34 | O=C(O)C(F)(F)F.O=C(O)C(F)(F)F.c1ccc(OCC2C[C@@H]3[C@@H](C2)OCCN3CC2CCOCC2)nc1 (some centres not stated) | 96.17%
35 | CN(C)CCN1CCO[C@H]2CN(Cc3ccccn3)C[C@H]21.O=C(O)C(F)(F)F.O=C(O)C(F)(F)F.O=C(O)C(F)(F)F.O=C(O)C(F)(F)F | 10.34%
36 | CN1CC2(CCNCC2)CC1C(=O)NCCCNc1cccnc1 (configuration not stated) | 9.44%
37 | CN(c1ncccc1C#N)C1CCN(Cc2ccncc2)CC1 | -9.884%
38 | Cc1cc(CN(C)C(=O)CN2CCCC2=O)no1 | 135.7%
39 | CC(=O)N1CC2(CCNCC2)c2cc(C)ccc21 | -30.16%
40 | CNCCc1nc2cc(Cl)ccc2[nH]1.Cl.Cl | 8.686%
41 | O=C(O)C(F)(F)F.O=C(O)C(F)(F)F.c1ccc(O[C@@H]2CO[C@@]3(CCCN(CC4CCOCC4)C3)C2)nc1 | -10.07%
42 | Cc1nnc([C@@H]2C[C@H]3CN(C4CCC4)C[C@H]3O2)[nH]1.O=C(O)C(F)(F)F | 6.797%
43 | CN(Cc1ccccn1)C1CCC[C@@H]2CN(CC3CC3)C[C@H]12.O=C(O)C(F)(F)F.O=C(O)C(F)(F)F (some centres not stated) | -32.78%
44 | Cl.Cl.O=C(N[C@H]1CN[C@H]2CCCO[C@H]21)c1cccnc1 | -6.399%
45 | CN(C)C(=O)CN1CC[C@@H]2O[C@@H](COCc3cccnc3)CC[C@@H]21.O=C(O)C(F)(F)F.O=C(O)C(F)(F)F | -11.44%
46 | CCN1CCCC12CCCN(c1ncccn1)C2.O=C(O)C(F)(F)F (configuration not stated) | 1.763%
47 | Cc1cc(CN2CC[C@H]3[C@H]2CCN3C)oc1C.O=C(O)C(F)(F)F.O=C(O)C(F)(F)F | 2.968%
48 | C[C@@H]1CN(Cc2ccco2)CCN1C(=O)Cc1ccccc1F | 87.95%
49 | O=C(c1cnn2c1OCCC2)N1CCC2(CC1)OCCO2 | -3.54%
50 | CC[C@H]1CN2CC[C@H]1C[C@@H]2CNC(=O)Nc1ccc(Br)cc1 | -5.559%
51 | Cc1cnc(NCCc2c[nH]cn2)nc1-c1ccnn1C | -2.604%
52 | CCN1CCN(C(=O)c2cn(Cc3ccccc3)c3ncccc23)CC1 | 118.7%

Reference: ChEMBL document CHEMBL3988442, “University of Dundee, Small-Polar-MMV Screening Library” (2021)
